Read-out in assay [1]: Intercellular Adhesion Molecule 1 (ICAM1), ICAM1 (gene 3383)
The assay can be described thus: BSK_BE3C_ICAM1: BioMAP Diversity Plus: BE3C Assay for Intercellular Adhesion Molecule 1 (ICAM1) Biomarker Activity (AID 2284278).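 Also: cell-surface ICAM-1 protein level quantified by ELISA.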 As to conditions: primary human bronchial epithelial cells. An outline of the steps:
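ICAM-1 quantified by ELISA and fitted against DMSO baseline, 24 h post-dosing in BE3C cultures of primary human lung bronchial epithelial cells. Cytotoxicity checked in parallel cultures by total protein SRB staining.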

Read-out in assay [2]: Interferon-inducible T-cell alpha chemoattractant (ITAC), CXCL11 (gene 6373)
The assay is described as follows: BSK_BE3C_ITAC: BioMAP Diversity Plus: BE3C Assay for Interferon-inducible T-cell alpha chemoattractant (ITAC) Biomarker Activity (AID 2284279). The note with it: primary human bronchial epithelial cells. The method in brief: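 BE3C cells (human primary bronchial epithelium), 24 h compound exposure, I-TAC by ELISA, DMSO = negative control/baseline, positive fitting direction.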

Read-out in assay [3]: Interleukin-8 (IL8), CXCL8 (gene 3576)
The assay is described as follows: BSK_BE3C_IL8: BioMAP Diversity Plus: BE3C Assay for Interleukin-8 (IL8) Biomarker Activity (AID 2284280). The note with it: primary human bronchial epithelial cells. An outline of the steps:
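Measured at 24 h after treatment, IL-8 from human primary bronchial epithelial cells is determined by ELISA, and the response is modelled as increasing relative to DMSO negative control.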

Read-out in assay [4]: Epidermal growth factor receptor (EGFR), EGFR (gene 1956)
The assay is described as follows: BSK_BE3C_EGFR: BioMAP Diversity Plus: BE3C Assay for Epidermal growth factor receptor (EGFR) Biomarker Activity (AID 2284281). As to conditions: primary human bronchial epithelial cells. An outline of the steps: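 Measured 24 h after dosing in primary human bronchial epithelial cultures, EGFR was read by ELISA; gain of signal over DMSO control defined activity.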

Read-out in the next assay: KRT18 (gene 3875)
The assay is described as follows: BSK_BE3C_Keratin818: BioMAP Diversity Plus: BE3C Assay for Keratin 818 Biomarker Activity (AID 2284282). The note with it: primary human bronchial epithelial cells. An outline of the steps:
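ELISA readout of Keratin 8/18 in human primary bronchial epithelial cultures after 24 h chemical exposure, DMSO baseline. Parallel SRB staining (0.1%, TCA-fixed, 560 nm) served as cytotoxicity check.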

Read-out in assay [5]: Matrix Metallopeptidase 9 (MMP9), MMP9 (gene 4318)
The assay can be described thus: BSK_BE3C_MMP9: BioMAP Diversity Plus: BE3C Assay for Matrix Metallopeptidase 9 (MMP9) Biomarker Activity (AID 2284283). As to conditions: primary human bronchial epithelial cells. The method in brief:
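ELISA read-out of MMP-9 after 24 h compound exposure of human lung bronchial epithelial primary cells (BE3C). Fit in gain direction vs DMSO negative control; total protein by SRB in parallel cultures flagged overt cytotoxicity.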

Read-out in assay [6]: Plasminogen activator inhibitor-1 (PAI1), SERPINE1 (gene 5054)
The assay is described as follows: BSK_CASM3C_PAI1: BioMAP Diversity Plus: CASM3C Assay for Plasminogen activator inhibitor-1 (PAI1) Biomarker Activity (AID 2284284).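 Also: PAI-1 protein level measured by ELISA 24 h after dosing.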 The note with it: primary human coronary artery smooth muscle cells.

Read-out in assay [7]: Monocyte Chemoattractant Protein-1 (MCP1), CCL2 (gene 6347)
The assay can be described thus: BSK_hDFCGF_MCP1: BioMAP Diversity Plus: hDFCGF Assay for Monocyte Chemoattractant Protein-1 (MCP1) Biomarker Activity (AID 2284285). The note with it: primary human foreskin fibroblasts. The method in brief: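 MCP-1 ELISA readout was taken 24 hours after dosing primary human dermal fibroblasts in the hDFCGF system, with DMSO as baseline. Parallel sulforhodamine B staining of total protein tracked overt cytotoxicity.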

Read-out in assay [8]: Vascular cell adhesion molecule 1 (VCAM1), VCAM1 (gene 7412)
The assay is described as follows: BSK_IMphg_VCAM1: BioMAP Diversity Plus: IMphg Assay for Vascular cell adhesion molecule 1 (VCAM1) Biomarker Activity (AID 2284286). As to conditions: primary human endothelial cells with macrophages. An outline of the steps:
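ELISA read-out of VCAM-1 on venular endothelial cell/macrophage co-cultures at 24 h post-treatment, with DMSO as baseline and positive-direction fitting. Parallel sulforhodamine B total-protein staining (560 nm) served as the overt cytotoxicity measure.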

Read-out in assay [9]: Intercellular Adhesion Molecule 1 (ICAM1), ICAM1 (gene 3383)
The assay is described as follows: BSK_hDFCGF_ICAM1: BioMAP Diversity Plus: hDFCGF Assay for Intercellular Adhesion Molecule 1 (ICAM1) Biomarker Activity (AID 2284287). As to conditions: primary human foreskin fibroblasts. The method in brief: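 ICAM-1 ELISA readout 24 h after dosing, DMSO as baseline, in human dermal foreskin fibroblast cultures. Cytotoxicity checked in parallel wells by SRB staining (0.1% SRB, 10% TCA fixation, 560 nm).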

Read-out in another assay: CD40, CD40 (gene 958)
The assay can be described thus: BSK_IMphg_CD40: BioMAP Diversity Plus: IMphg Assay for CD40 Biomarker Activity (AID 2284288). The note with it: primary human endothelial cells with macrophages. An outline of the steps:
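ELISA read-out of cell-surface CD40 at 24 h in human venular endothelial cell/macrophage co-cultures. Activity fitted in the positive direction against DMSO; parallel SRB staining (560 nm) gauges overt cytotoxicity.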

Read-out in assay [10]: TIMP metallopeptidase inhibitor 2 (TIMP2), TIMP2 (gene 7077)
The assay can be described thus: BSK_hDFCGF_TIMP2: BioMAP Diversity Plus: hDFCGF Assay for TIMP metallopeptidase inhibitor 2 (TIMP2) Biomarker Activity (AID 2284289). As to conditions: primary human foreskin fibroblasts. The method in brief: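 Primary human foreskin fibroblasts in the hDFCGF system, dosed for 24 h; TIMP-2 level measured by ELISA, fitted in the positive direction against DMSO; cytotoxicity checked in parallel by sulforhodamine B total protein staining.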

Read-out in assay [11]: Interleukin-1 alpha (IL1a), IL1A (gene 3552)
The assay can be described thus: BSK_IMphg_IL1a: BioMAP Diversity Plus: IMphg Assay for Interleukin-1 alpha (IL1a) Biomarker Activity (AID 2284290). The note with it: primary human endothelial cells with macrophages. An outline of the steps: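 IL-1α is quantified by ELISA at 24 h in the endothelial/macrophage IMphg co-culture, with gain of signal fitted relative to DMSO. Parallel SRB total-protein staining flags overt toxicity.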

Read-out in assay [12]: E-selectin (Homo sapiens) (UniProt P16581)
The assay is described as follows: BSK_IMphg_ESelectin: BioMAP Diversity Plus: IMphg Assay for Eselectin Biomarker Activity (AID 2284291). As to conditions: primary human endothelial cells with macrophages. The method in brief: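 Analysed against DMSO baseline in the positive fitting direction, this endpoint is an ELISA read of E-selectin. It comes from human venular endothelial cells co-cultured with macrophages, sampled 24 h post-dose.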

A short description of assay [13]: BSK_IMphg_SRB: Viability Assessment in the BioMAP Diversity Plus: IMphg Assay (AID 2284292).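 Also: measured one day after compound addition.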 As to conditions: primary human endothelial cells with macrophages. An outline of the steps:
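SRB viability endpoint: cultures of human endothelial cells plus macrophages fixed with 10% TCA, stained with 0.1% SRB, read at 560 nm 24 h post-dosing. Only gain-of-signal fitted, relative to DMSO.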

Read-out in assay [14]: Macrophage colony-stimulating factor (MCSF), CSF1 (gene 1435)
The assay is described as follows: BSK_IMphg_MCSF: BioMAP Diversity Plus: IMphg Assay for Macrophage colony-stimulating factor (MCSF) Biomarker Activity (AID 2284293). As to conditions: primary human endothelial cells with macrophages. An outline of the steps: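 M-CSF was measured by ELISA in human venular endothelial cell/macrophage co-cultures dosed for 24 hours. Sulforhodamine B staining of parallel cultures assessed cytotoxicity; data fitted against DMSO baseline.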

Read-out in assay [15]: Interleukin-10 (IL10), IL10 (gene 3586)
The assay can be described thus: BSK_IMphg_IL10: BioMAP Diversity Plus: IMphg Assay for Interleukin-10 (IL10) Biomarker Activity (AID 2284294). As to conditions: primary human endothelial cells with macrophages. The method in brief:
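IL-10 read by ELISA after 24 h chemical exposure of primary human venular endothelial cell/macrophage cocultures, with DMSO as baseline. Parallel SRB staining (560 nm) gauged overt cytotoxicity.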

A short description of assay [16]: BSK_IMphg_SRB.Mphg: Macrophage Viability Assessment in the BioMAP Diversity Plus: IMphg Assay (AID 2284295). As to conditions: primary human endothelial cells with macrophages. The method in brief: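 Cytotoxicity read-out: parallel cultures fixed with 10% TCA, stained with 0.1% sulforhodamine B, read at 560 nm. System combines venular endothelium and macrophages; sampled 24 h post-dosing, fitted positively relative to DMSO control.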

Read-out in assay [17]: Thrombomodulin, THBD (gene 7056)
The assay is described as follows: BSK_LPS_Thrombomodulin: BioMAP Diversity Plus: LPS Assay for Thrombomodulin Biomarker Activity (AID 2284296). The note with it: primary human HUVEC with PBMC. An outline of the steps: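 Thrombomodulin on the surface of LPS-activated endothelial/PBMC co-cultures was quantified by ELISA at 24 hours post-dosing, with DMSO as baseline. Parallel SRB total-protein staining flagged overt cytotoxicity.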

A short description of assay [18]: IUF_NPC2c_oligodendrocyte_migration_120hr: Leibniz Research Institute for Environmental Medicine (IUF) 120-hour Neural Progenitor Cell Migration Assay for Oligodendrocyte Migration (NPC2c) (AID 2284297).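 Also: O4-positive oligodendrocyte migration distance divided by radial glia migration distance.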 The method in brief: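 hNPC spheres (GW 16-19 cortex), PDL/laminin, DMEM/F12 3:1 + 1% N2, 37C. Dosing day 0–5, half feed day 3, DMSO ≤0.1%. Fixed 120 h; O4 ICC + Hoechst, HCI. Readout: mean oligodendrocyte distance from sphere edge / radial glia distance.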

“And” between values parts separate entries of the source, which are not always exact repeats. Equal values may be shown once. A structure can be active in one record and inactive in another. The source made the active and inactive calls. The calls were made as follows: active = hit-call score of the fitted dose curve at least 0.9, where 1 is the maximum; inactive = score below 0.9.

By AC50 is commonly meant the midpoint of the concentration-response curve, whichever way the signal moves.

E-selectin (Homo sapiens), sequence (P16581 whole entry, looked up): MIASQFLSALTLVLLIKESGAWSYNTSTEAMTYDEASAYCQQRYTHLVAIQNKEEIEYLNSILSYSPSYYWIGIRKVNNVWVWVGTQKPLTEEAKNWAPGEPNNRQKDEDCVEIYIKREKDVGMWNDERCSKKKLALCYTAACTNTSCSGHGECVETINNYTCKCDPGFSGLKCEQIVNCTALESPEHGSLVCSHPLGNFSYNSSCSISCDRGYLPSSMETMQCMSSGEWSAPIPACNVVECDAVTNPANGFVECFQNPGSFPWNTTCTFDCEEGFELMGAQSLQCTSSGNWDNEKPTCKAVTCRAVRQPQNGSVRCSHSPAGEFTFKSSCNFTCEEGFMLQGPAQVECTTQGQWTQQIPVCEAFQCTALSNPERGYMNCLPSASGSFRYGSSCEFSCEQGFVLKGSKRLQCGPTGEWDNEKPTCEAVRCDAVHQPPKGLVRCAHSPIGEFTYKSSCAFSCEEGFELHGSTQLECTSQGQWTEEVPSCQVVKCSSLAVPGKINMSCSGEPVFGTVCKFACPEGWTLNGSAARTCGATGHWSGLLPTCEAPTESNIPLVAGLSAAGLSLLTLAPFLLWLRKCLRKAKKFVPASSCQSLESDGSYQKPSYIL

Consider `C=C(C)C(=O)OCCC(F)(F)C(F)(F)C(F)(F)C(F)(F)C(F)(F)C(F)(F)F`, for which the result (in assay [1]; in assay [2]; in [3]; in [4]; in the assay with KRT18 (gene 3875); in [5]) was inactive. Also, the outcome in assay [6] was “inactive”; in assay [7] it was “inactive”; in assay [8], “inactive”; in assay [9], “inactive”; with CD40, CD40 (gene 958), “inactive”; in assay [10], “inactive”. Besides, the result in assay [11], in assay [12], in assay [13], in [14], in assay [15] and in [16] was inactive. For the same compound, in assay [17], the result was inactive. For the same compound, the half-maximal activity concentration (AC50) with KRT18 (gene 3875) is 2.19 µM (active).
Regarding `CC#C[C@]1(O)CC[C@H]2[C@@H]3CCC4=CC(=O)CCC4=C3[C@@H](c3ccc(N(C)C)cc3)C[C@@]21C`, in assay [18], the compound was classed as inactive.
As to `NCC(F)(F)C(F)(F)C(F)(F)C(F)(F)C(F)(F)C(F)(F)C(F)(F)F`, the result (in assay [1]; in assay [2]; in assay [3]; in assay [4]; with KRT18 (gene 3875); in assay [5]) was inactive. Further, the outcome in assay [6] is “inactive”; in assay [7] it was “inactive”; in [8] it was “inactive”; in assay [9], “inactive”; in the assay with CD40, CD40 (gene 958), “inactive”; in assay [10], “inactive”. Besides, the outcome in assay [11], in assay [12], in [13], in assay [14], in [15] and in assay [16] was inactive. Besides, the outcome in [17] was inactive. Besides, the AC50 was 24 µM (active) with CD40, CD40 (gene 958) and 0.22 µM (active) in assay [16].
With `OCCC(F)(F)C(F)(F)C(F)(F)C(F)(F)C(F)(F)C(F)(F)F`, the outcome (in [1]; in assay [2]; in assay [3]; in [4]; with KRT18 (gene 3875); in assay [5]) was inactive. The outcome in assay [6] is “inactive”; in assay [8] it was “inactive”; with CD40, CD40 (gene 958), “inactive”; in assay [11] it was “inactive”; in assay [12] it was “inactive”; in [13], “inactive”. In addition, the result in assay [14], in [15], in assay [16] and in [17] was inactive. Moreover, the AC50 in [7] was 49.6 µM (active) and 54.3 µM (active); in [9], 44 µM (active) and 54 µM (active); in assay [10], 52.5 µM (active) and 47 µM (active); in assay [12], 55.2 µM (active); in assay [16], 39.8 µM (active).
